The panel holds about 79,000 compounds, 15% with a hit somewhere; the sample as a whole holds those more often. The source made the active and inactive calls. Cut-off read from the data, not from the text of the source: active = growth inhibition above about 70%; inactive = the rest. Where a SMILES comes first, the peptide text is derived from it. [ ]: non-standard residue; d: D form. The star is where a group is joined. Phe(2-OMe) = COc1ccccc1C[CH](N)C(=O)O; Cbz = O=C(OCc1ccccc1)*; OBn = c1ccc(CO*)cc1
Tests used:
[1] = NCI Yeast Anticancer Drug Screen. Data for the rad50 strain (AID 155);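 note: 0% = growth of vehicle-only cultures of the same strain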; conditions: S. cerevisiae rad50 strain growth inhibition, hits give high values
Summary of the method: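 Vehicle-treated cultures provide the reference for the growth inhibition reported for compound-exposed, repair-deficient yeast.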

[2] = NCI Yeast Anticancer Drug Screen. Data for the mec2-1 strain (AID 157); conditions: S. cerevisiae mec2-1 strain, hits give high values
Summary of the method: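 Growth inhibition is read against vehicle-treated controls after compound exposure of the mec2-1 yeast strain, which is defective in DNA damage repair or cell cycle control.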

[3] = NCI Yeast Anticancer Drug Screen. Data for the sgs1 mgt1 strain (AID 161);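 note: 0% = growth of cultures given vehicle only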; conditions: S. cerevisiae sgs1 mgt1 strain, hits give high values
Summary of the method: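 Compounds are added to genetically altered yeast, and growth is compared with cultures given vehicle alone to give percent inhibition.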

[4] = NCI Yeast Anticancer Drug Screen. Data for the cln2 rad14 strain (AID 165);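 note: 0% = growth equal to vehicle treated cultures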; conditions: S. cerevisiae cln2 rad14 strain, hits give high values
Summary of the method: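 Growth inhibition, relative to vehicle-treated controls, is the read-out. The test organism is a yeast strain with defined genetic alterations, cln2 rad14.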

[5] = NCI Yeast Anticancer Drug Screen. Data for the bub3 strain (AID 167); conditions: S. cerevisiae bub3 mutant strain, hits give high values
Summary of the method: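 Mutant yeast screening strain plus compound; vehicle-treated cultures serve as the 0% inhibition reference.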

[6] = NCI Yeast Anticancer Drug Screen. Data for the mlh1 rad18 strain (AID 175); conditions: S. cerevisiae mlh1 rad18 strain growth inhibition, hits give high values
Summary of the method: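 Cells of a genetically altered yeast strain, deficient in DNA damage repair, were treated with compound. Their growth was then compared with that of vehicle-treated cultures to give inhibition.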

[7] = at 5.0 µM (retest, dose inferred, filed as 0.5)
[8] = at 50.0 µM (retest, dose inferred, filed as 5.0)

Measured: growth inhibition

Nc1nc(N)c2nc(CNc3ccc(C(=O)NC(CCC(=O)O)C(=O)O)cc3)ccc2n1 (centres undefined)
inactive: [1]; [7] -2% | [1]; [8] -5% | [1]; at 50.0 µM 16.3% | [2]; [7] -25% | [2]; [8] 11% | [2]; at 50.0 µM 64.2% | [3]; [7] 18% | [3]; [8] 16% | [3]; at 50.0 µM 0.1% | [4]; [7] 9% | [4]; [8] 21% | [4]; at 50.0 µM -5.8% | [5]; [7] 7% | [5]; [8] 3% | [5]; at 50.0 µM -38.9% | [6]; [7] -8% | [6]; [8] 8% | [6]; at 50.0 µM -20.7%

COC(=O)C(Cc1ccccc1OC)NC(=O)C(CC(=O)OCc1ccccc1)NC(=O)OCc1ccccc1 (centres undefined) (Cbz-Asp(OBn)-[Phe(2-OMe)]-OMe; configuration not given here)
active: [1]; [8] 84% | [3]; [8] 92% | [4]; [8] 86% | [4]; at 50.0 µM 80.5% | [5]; [8] 84% | [5]; at 50.0 µM 87.8% | [6]; [8] 84%
inactive: [1]; [7] -5% | [1]; at 50.0 µM 51.5% | [2]; [7] 0% | [2]; [8] 37% | [2]; at 50.0 µM 58.2% | [3]; [7] 1% | [3]; at 50.0 µM 65.2% | [4]; [7] 16% | [5]; [7] -1% | [6]; [7] 0% | [6]; at 50.0 µM 54.8%

CC(C(=O)O)C(N)C(=O)O (centres undefined)
active: [1]; at 50.0 µM 99.5% | [2]; at 50.0 µM 99.6% | [3]; at 50.0 µM 99.3% | [4]; at 50.0 µM 99.5% | [5]; at 50.0 µM 99.6% | [6]; at 50.0 µM 99.5%
inactive: [1]; [7] -1% | [1]; [8] 4% | [2]; [7] -1% | [2]; [8] -6% | [3]; [7] -2% | [3]; [8] 2% | [4]; [7] 6% | [4]; [8] -6% | [5]; [7] 4% | [5]; [8] -7% | [6]; [7] -2% | [6]; [8] 3%

Cc1ccc(C2(O)CCN(Cc3ccccc3)CC2)cc1
inactive: [1]; [7] 30% | [1]; at 50.0 µM 56.5% | [2]; [7] 39% | [2]; at 50.0 µM 8.3% | [3]; [7] 47% | [4]; at 50.0 µM 61.8% | [5]; [7] 64% | [5]; at 50.0 µM 41% | [6]; [7] 37% | [6]; at 50.0 µM 47%
active: [1]; [8] 85% | [2]; [8] 99% | [3]; [8] 72% | [3]; at 50.0 µM 70% | [4]; [7] 75% | [4]; [8] 89% | [5]; [8] 81% | [6]; [8] 98%

CN1C(=O)CCC2[C@@H]3CC=C4C[C@@H](O)CC[C@]4(C)C3CC[C@@]21C (some centres undefined)
inactive: [1]; [7] -3% | [1]; [8] 27% | [1]; at 50.0 µM 16.4% | [2]; [7] 0% | [2]; [8] 11% | [2]; at 50.0 µM 0.3% | [3]; [7] 1% | [3]; [8] 59% | [3]; at 50.0 µM 69.8% | [4]; [7] 10% | [4]; [8] 13% | [4]; at 50.0 µM 28.8% | [5]; [7] 22% | [5]; [8] 66% | [5]; at 50.0 µM 57.7% | [6]; [7] -7% | [6]; [8] 16%
active: [6]; at 50.0 µM 70.8%

Cc1cc(N2C(=O)CSC2=S)c([N+](=O)[O-])cc1C
active: [1]; [8] 99% | [1]; at 50.0 µM 99.2% | [2]; [8] 100% | [2]; at 50.0 µM 99.5% | [3]; [8] 99% | [3]; at 50.0 µM 99.5% | [4]; [8] 97% | [4]; at 50.0 µM 99.1% | [5]; [8] 99% | [5]; at 50.0 µM 99.5% | [6]; [7] 84% | [6]; [8] 99% | [6]; at 50.0 µM 99.3%
inactive: [1]; [7] 23% | [2]; [7] 17% | [3]; [7] 64% | [4]; [7] 7% | [5]; [7] 42%

CN(C)CC(CN(C)C)C(=O)C1CCCCC1
active: [1]; [8] 90% | [1]; at 50.0 µM 81.2% | [2]; [8] 96% | [2]; at 50.0 µM 94.7% | [3]; [8] 71% | [3]; at 50.0 µM 76.8% | [4]; [8] 89% | [5]; [8] 98% | [6]; [8] 95% | [6]; at 50.0 µM 96.6%
inactive: [1]; [7] 25% | [2]; [7] 2% | [3]; [7] -9% | [4]; [7] 19% | [4]; at 50.0 µM 10.3% | [5]; [7] 7% | [5]; at 50.0 µM 23.2% | [6]; [7] 12%

CN1N=C2c3ccccc3CC[C@H]2C1c1cccc(O)c1 (some centres undefined)
active: [3]; [8] 88% | [4]; [8] 83% | [5]; [8] 78% | [6]; [8] 82%
inactive: [1]; [7] -36% | [1]; [8] 65% | [1]; at 50.0 µM 52.7% | [2]; [7] 5% | [2]; [8] 34% | [2]; at 50.0 µM 23.4% | [3]; [7] -16% | [3]; at 50.0 µM 69.2% | [4]; [7] 24% | [4]; at 50.0 µM 43.8% | [5]; [7] 21% | [5]; at 50.0 µM 67.2% | [6]; [7] -16% | [6]; at 50.0 µM 35.9%
